PubChem BioAssay AID1159580 (chemical genetic matrix, 2015)
Values joined by “and” are separate entries in the source; they are usually repeats but may differ in a detail not shown here. Equal values may be shown once. Hit rate of the full screen: of about 5,500 compounds, about 2,000 (36%) were called active. Inconclusive results (about 18%) are left out. No stated cut-off is given here; in the data, active means normalized growth mostly below about 0.91 (no sharp cut-off); inconclusive means no clear call, values can overlap the other calls; inactive means mostly above about 0.92. This is one part of the list.

Assay: chemical genetic growth profiling, strain panel (AID 1159580);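 further: tested at 20 µM; growth read once vehicle control cultures reached saturation at 30 °C; 1 = growth at the plate median or of vehicle wells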
Conditions: growth OD

Measured: normalized growth

CCn1cc(C(=O)O)c(=O)c2cc(F)c(N3CCNC(C)C3)c(F)c21 (stereo not given)
inactive: S. cerevisiae deletion strains, locus YJR075W, strain HOC1, stronger effect = lower value 0.991 and 0.993 | S. cerevisiae deletion strains, locus YKL009W, strain mrt4, stronger effect = lower value 0.979 | S. cerevisiae deletion strains, locus YKL068W, stronger effect = lower value 0.981 | S. cerevisiae deletion strains, locus YKL085W, strain MDH1 (second series), stronger effect = lower value 0.985 | S. cerevisiae deletion strains, locus YKL085W, strain MDH1, stronger effect = lower value 0.985 | S. cerevisiae deletion strains, locus YKL160W, strain elf1, stronger effect = lower value 0.943 | S. cerevisiae deletion strains, locus YKL190W, strain CNB1, stronger effect = lower value 0.995 | S. cerevisiae deletion strains, locus YKR001C, strain vps1, stronger effect = lower value 0.993 | S. cerevisiae deletion strains, locus YKR026C, strain gcn3, stronger effect = lower value 0.996 | S. cerevisiae deletion strains, locus YKR091W, strain srl3, stronger effect = lower value 0.982 | S. cerevisiae deletion strains, locus YLL001W, strain dnm1, stronger effect = lower value 0.985 | S. cerevisiae deletion strains, locus YLL026W, stronger effect = lower value 0.99 | S. cerevisiae deletion strains, locus YLL041C, strain sdh2, stronger effect = lower value 0.975 | S. cerevisiae deletion strains, locus YLR027C, strain aat2, stronger effect = lower value 0.992 | S. cerevisiae deletion strains, locus YLR039C, strain RIC1, stronger effect = lower value 0.973 | S. cerevisiae deletion strains, locus YLR058C, strain SHM2, stronger effect = lower value 0.995 | S. cerevisiae deletion strains, locus YLR102C, strain apc9, stronger effect = lower value 0.986 | S. cerevisiae deletion strains, locus YLR113W, strain HOG1, stronger effect = lower value 1.06 | S. cerevisiae deletion strains, locus YLR221C, strain rsa3, stronger effect = lower value 1 | S. cerevisiae deletion strains, locus YLR258W, strain gsy2, stronger effect = lower value 0.98 | S. cerevisiae deletion strains, locus YLR262C, strain YPT6 (second series), stronger effect = lower value 0.996 | S. cerevisiae deletion strains, locus YLR262C, strain YPT6, stronger effect = lower value 0.979 | S. cerevisiae deletion strains, locus YLR268W, strain sec22, stronger effect = lower value 0.988 | S. cerevisiae deletion strains, locus YLR320W, strain mms22, stronger effect = lower value 0.961 | S. cerevisiae deletion strains, locus YLR330W, strain CHS5, stronger effect = lower value 0.982 | S. cerevisiae deletion strains, locus YLR342W, strain FKS1 (second series), stronger effect = lower value 0.951 | S. cerevisiae deletion strains, locus YLR342W, strain FKS1, stronger effect = lower value 0.957 | S. cerevisiae deletion strains, locus YLR357W, strain rsc2, stronger effect = lower value 0.919 | S. cerevisiae deletion strains, locus YLR370C, strain arc18, stronger effect = lower value 0.965 | S. cerevisiae deletion strains, locus YLR371W, strain rom2, stronger effect = lower value 0.992 | S. cerevisiae deletion strains, locus YLR384C, strain iki3, stronger effect = lower value 0.964 | S. cerevisiae deletion strains, locus YLR418C, strain cdc73, stronger effect = lower value 0.892 | S. cerevisiae deletion strains, locus YML016C, strain PPZ1, stronger effect = lower value 0.991 | S. cerevisiae deletion strains, locus YML032C, strain rad52, stronger effect = lower value 0.994 | S. cerevisiae deletion strains, locus YML120C, strain ndi1, stronger effect = lower value 0.993 | S. cerevisiae deletion strains, locus YML124C, strain tub3, stronger effect = lower value 0.996 | S. cerevisiae deletion strains, locus YMR058W, strain fet3, stronger effect = lower value 0.994 | S. cerevisiae deletion strains, locus YMR078C, strain ctf18, stronger effect = lower value 0.982 | S. cerevisiae deletion strains, locus YMR125W, strain sto1, stronger effect = lower value 0.961 | S. cerevisiae deletion strains, locus YMR129W, stronger effect = lower value 0.971 | S. cerevisiae deletion strains, locus YMR205C, strain PFK2, stronger effect = lower value 0.985 | S. cerevisiae deletion strains, locus YMR223W, strain ubp8, stronger effect = lower value 0.976 | S. cerevisiae deletion strains, locus YMR231W, strain pep5, stronger effect = lower value 0.984 | S. cerevisiae deletion strains, locus YMR263W, strain SAP30, stronger effect = lower value 1 | S. cerevisiae deletion strains, locus YMR307W, strain GAS1, stronger effect = lower value 1.01 | S. cerevisiae deletion strains, locus YNL067W, strain RPL9B, stronger effect = lower value 1.03 | S. cerevisiae deletion strains, locus YNL071W, strain lat1, stronger effect = lower value 0.977 | S. cerevisiae deletion strains, locus YNL128W, strain TEP1, stronger effect = lower value 0.964 | S. cerevisiae deletion strains, locus YNL153C, strain GIM3, stronger effect = lower value 1.06 | S. cerevisiae deletion strains, locus YNL175C, strain NOP13, stronger effect = lower value 0.998 | S. cerevisiae deletion strains, locus YNL183C, strain NPR1, stronger effect = lower value 0.962 | S. cerevisiae deletion strains, locus YNL197C, strain WHI3, stronger effect = lower value 1 | S. cerevisiae deletion strains, locus YNL209W, strain ssb2, stronger effect = lower value 0.965 | S. cerevisiae deletion strains, locus YNL224C, strain SQS1, stronger effect = lower value 0.994 | S. cerevisiae deletion strains, locus YNL233W, strain BNI4, stronger effect = lower value 1.03 | S. cerevisiae deletion strains, locus YNL248C, strain rpa49, stronger effect = lower value 0.926 | S. cerevisiae deletion strains, locus YNL250W, strain rad50, stronger effect = lower value 0.943 | S. cerevisiae deletion strains, locus YNL271C, strain bni1, stronger effect = lower value 0.992 | S. cerevisiae deletion strains, locus YNL298W, strain CLA4, stronger effect = lower value 0.988 | S. cerevisiae deletion strains, locus YNL307C, strain MCK1, stronger effect = lower value 0.984 | S. cerevisiae deletion strains, locus YNL322C, strain KRE1 (second series), stronger effect = lower value 0.964 | S. cerevisiae deletion strains, locus YNL322C, strain KRE1, stronger effect = lower value 1.02 | S. cerevisiae deletion strains, locus YNR049C, strain mso1, stronger effect = lower value 0.975 | S. cerevisiae deletion strains, locus YNR052C, strain pop2, stronger effect = lower value 0.989 | S. cerevisiae deletion strains, locus YOL006C, strain TOP1, stronger effect = lower value 1.08 | S. cerevisiae deletion strains, locus YOL012C, strain htz1 1.44 | S. cerevisiae deletion strains, locus YOL147C, strain pex11, stronger effect = lower value 0.985 | S. cerevisiae deletion strains, locus YOR001W, strain rrp6, stronger effect = lower value 1 | S. cerevisiae deletion strains, locus YOR061W, strain CKA2, stronger effect = lower value 0.993 | S. cerevisiae deletion strains, locus YOR069W, strain VPS5, stronger effect = lower value 0.988 | S. cerevisiae deletion strains, locus YOR070C, strain gyp1, stronger effect = lower value 0.985 | S. cerevisiae deletion strains, locus YOR080W, strain dia2, stronger effect = lower value 0.972 | S. cerevisiae deletion strains, locus YOR083W, strain WHI5 (second series), stronger effect = lower value 0.992 | S. cerevisiae deletion strains, locus YOR083W, strain WHI5, stronger effect = lower value 0.897 | S. cerevisiae deletion strains, locus YOR106W, strain vam3, stronger effect = lower value 0.931 | S. cerevisiae deletion strains, locus YOR136W, strain idh2, stronger effect = lower value 0.998 | S. cerevisiae deletion strains, locus YOR144C, strain elg1, stronger effect = lower value 0.992 | S. cerevisiae deletion strains, locus YOR184W, strain ser1, stronger effect = lower value 0.988 | S. cerevisiae deletion strains, locus YOR231W, strain MKK1, stronger effect = lower value 1.04 | S. cerevisiae deletion strains, locus YOR265W, strain rbl2, stronger effect = lower value 0.972 | S. cerevisiae deletion strains, locus YOR270C, strain vph1, stronger effect = lower value 0.982 | S. cerevisiae deletion strains, locus YOR290C, strain snf2, stronger effect = lower value 0.968 | S. cerevisiae deletion strains, locus YOR316C, strain cot1, stronger effect = lower value 1 | S. cerevisiae deletion strains, locus YPL051W, strain arl3, stronger effect = lower value 0.971 | S. cerevisiae deletion strains, locus YPL055C, strain LGE1, stronger effect = lower value 0.985 | S. cerevisiae deletion strains, locus YPL078C, strain atp4, stronger effect = lower value 0.957 | S. cerevisiae deletion strains, locus YPL106C, strain sse1, stronger effect = lower value 0.939 | S. cerevisiae deletion strains, locus YPL240C, strain hsp82, stronger effect = lower value 0.983 | S. cerevisiae deletion strains, locus YPL256C, strain CLN2, stronger effect = lower value 1.04 | S. cerevisiae deletion strains, locus YPR119W, strain clb2, stronger effect = lower value 0.993 | S. cerevisiae deletion strains, locus YPR141C, strain kar3, stronger effect = lower value 0.985 | S. cerevisiae deletion strains, locus YPR163C, strain tif3, stronger effect = lower value 0.986 | S. cerevisiae deletion strains, locus YPR167C, strain met16, stronger effect = lower value 0.999 | S. cerevisiae deletion strains, strain wtn01, stronger effect = lower value 0.998 | S. cerevisiae strains, strain wild type, stronger effect = lower value 0.997
